Screening results as filed in PubChem.
Hits are enriched below; roughly 7.9% of the tested compounds scored in any of these assays.
HCMV inh: qHTS Assay for inhibitors of the human cytomegalovirus (HCMV); HFF cells, HCMV-luciferase reporter, 72 h; hits give low values; activity change, negative = inhibition, % at 57.5 µM; actives 4.5% (n = 410,000); AID 1259415, 2018; in the data active = activity change below about -60%; inconclusive = no clear call, values can overlap the other calls; inactive = above about -39%
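Compounds were evaluated in HFFs infected with an HCMV luciferase reporter virus (MOI 1 PFU/cell). Luciferase in lysates collected 72 h post infection served as the replication measure.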
MARV entry inh: qHTS for inhibitors of binding or entry into cells for Marburg Virus. actives 1.8% (n = 300,000). Marburg virus pseudotyped entry inhibition, cell reporter. Potency, µM (highest dose often 37.8 µM), most hits filed as inhibitors; calls by dose curve; tested in HEK293 cells
Lassa entry inh: qHTS for Inhibitors of binding or entry into cells for Lassa Virus; Lassa virus pseudotype entry inhibition, cell reporter; Potency, µM (top dose mostly 37.9 µM), hits mostly inhibitors; actives 1.2% (n = 300,000); calls by dose curve; tested in HEK293 cells; note: nearly all actives have a fitted effect of over 50% in size
FMDV antiviral: High Throughput Screening for Foot and Mouth Disease Virus Antivirals | FMDV antiviral cell-based qHTS | Potency, µM (highest dose often 57.9 µM), usual class: inhibitors | actives 1.2% (n = 410,000); calls by dose curve; tested in HEK293T cells; note: read-out not given here; nearly all actives have a fitted effect of over 45% in size
HCV inhibitor: qHTS Assay for Inhibitors of Hepatitis C Virus (HCV) | Huh7.5.1 HCVcc-Cre infection, luciferase reporter, 44 h | Potency, µM (titrated, usually from 41.8 µM), most hits filed as inhibitors | actives 3.4% (n = 340,000); active = well fitted inhibition curve with a large enough effect; inconclusive = small, poorly fitted or top-dose-only effect, or another doubt; inactive = no such curve, though single readings can be large or run the other way
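Whole-lifecycle infectious HCVcc-Cre system; cells 1,000/well, compound then virus (~0.5 moi) added 4 h after plating, 44 h culture. Luciferase read 15 sec following 15 min substrate incubation, room temp.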
Of the large screens only hits and unclear results are named; the others gave an inactive call.

COc1cc(OC)c(-c2cc(C(=O)NCc3ccc(F)cc3)c3c(-c4ccccc4)[nH]nc3n2)cc1OC	HCMV inh -93, Lassa entry inh inconclusive (no result: MARV entry inh, HCV inhibitor)
Cc1ccc(N=C2NC(=O)/C(=C/c3cccn3C)S2)cc1	none (no result: MARV entry inh, Lassa entry inh)
CCOC(=O)c1ccc(Oc2cn[nH]c2-c2ccc(O)cc2O)cc1	HCMV inh inconclusive, HCV inhibitor inconclusive (no result: MARV entry inh, Lassa entry inh)
CCCNC(=O)C1(C)CCCN(C(=O)c2ccc3ccccc3c2)C1 (stereo not given)	none (no result: MARV entry inh, Lassa entry inh, HCV inhibitor)
Oc1cccc2ccc(/C=C/c3ccccc3Br)nc12	HCMV inh -87, MARV entry inh inconclusive, Lassa entry inh inconclusive, HCV inhibitor inconclusive
CCCCN1CCC(COC(=O)c2cc(Cl)c(N)c3c2OCCO3)CC1	MARV entry inh 11.2µM (no result: Lassa entry inh)
Cc1c(NC(=O)c2cc(-c3cccc(O)c3)on2)c(=O)n(-c2ccccc2)n1C	MARV entry inh inconclusive (no result: HCV inhibitor)
OC1(c2ccc(OC(F)F)cc2)CSC(=Nc2cccnc2)N1C1CC1 (stereo not given)	MARV entry inh 3.5µM, Lassa entry inh inconclusive, FMDV antiviral inconclusive, HCV inhibitor 32µM
CC(=O)Nc1ccc(/C(C)=N/Nc2nc(N3CCOCC3)nc(N3CCOCC3)n2)cc1	MARV entry inh inconclusive
CC(=O)Nc1ccc(Oc2cc(C#N)c(C#N)cc2N2CCCCCC2)cc1	HCMV inh inconclusive, MARV entry inh inconclusive, Lassa entry inh inconclusive, FMDV antiviral 17.8µM, HCV inhibitor inconclusive
CCc1ccc(S(=O)(=O)NCc2nc(N3CCCC3)c3cccc(C)c3n2)cc1	none (no result: HCMV inh, MARV entry inh, Lassa entry inh, HCV inhibitor)
COc1ccc(S(=O)(=O)N(CC(=O)NCCc2ccccc2)c2ccc(Cl)cc2)cc1	none (no result: HCV inhibitor)
O=C(CCCCn1c(=O)[nH]c2ccsc2c1=O)N1CCN(c2cccc(Cl)c2)CC1	HCMV inh -69, Lassa entry inh inconclusive, FMDV antiviral inconclusive (no result: HCV inhibitor)
COc1cc(=O)n2c(c1C(=O)NCc1ccco1)CCN(Cc1cccc(Cl)c1)CC2	none (no result: HCMV inh, MARV entry inh, Lassa entry inh, HCV inhibitor)
C=C(C)COc1ccc(-c2n[nH]c(C)c2Oc2ccccc2OC)c(O)c1	MARV entry inh inconclusive, Lassa entry inh inconclusive, HCV inhibitor 32µM
COc1ccc(NC(=O)NCCc2c[nH]c3ccccc23)c(OC)c1	none (no result: MARV entry inh, Lassa entry inh)
Cc1ccc(-n2ncc3c2CCCC3NC(=O)CCCN2CCCC2=O)cc1C (stereo not given)	none
COc1ccc(N(CC(=O)N2CCN(c3ccc(F)cc3)CC2)S(=O)(=O)c2c(C)noc2C)cc1	none
CCOc1ccc(OCC(=O)NCCS(=O)(=O)N2CCN(c3ccccc3F)CC2)cc1	none (no result: MARV entry inh, HCV inhibitor)
CN1C(=O)/C(=C/c2ccc(Cl)s2)C(=O)NC1=S	Lassa entry inh inconclusive, FMDV antiviral inconclusive, HCV inhibitor inconclusive
CCOc1ccc2nc(N3CCCC(C(=O)NCCCN4C(C)CCCC4C)C3)sc2c1 (stereo not given)	MARV entry inh inconclusive, HCV inhibitor 2.5µM
Cc1noc(C)c1CSc1nc2[nH]ncc2c(=O)n1-c1ccccc1	MARV entry inh inconclusive, Lassa entry inh 4µM
CS(=O)(=O)c1ccc(-c2nccc3[nH]nc(-c4cccc(F)c4)c23)cc1	none (no result: MARV entry inh, Lassa entry inh, FMDV antiviral, HCV inhibitor)
Cc1ccc(N(C(=O)CCC(=O)Nc2nccs2)C(C(=O)NC(C)(C)C)c2ccc(O)cc2)cc1 (stereo not given)	HCMV inh inconclusive, MARV entry inh 8.9µM
CC(=O)Nc1ccc(C(=O)NNC(=O)c2cccs2)cc1	HCMV inh -67
O=C(NCC1CCC2(CCN(Cc3ccccc3O)CC2)O1)C1CCCO1 (stereo not given)	none (no result: HCMV inh, MARV entry inh, Lassa entry inh, HCV inhibitor)
O=C(CCl)N1CCN2C(=O)c3ccccc3C12c1ccc(Cl)cc1 (stereo not given)	HCMV inh -115, MARV entry inh inconclusive, FMDV antiviral 10µM
Cc1cccc(CNc2cc(-c3cccnc3)ncn2)c1	none (no result: HCMV inh, MARV entry inh, Lassa entry inh, HCV inhibitor)
Cc1csc2c(N3CCN(S(=O)(=O)c4ccc(Cl)cc4)CC3)ncnc12	MARV entry inh inconclusive
Cc1cccc(N=C2Sc3nc4c(C)c(C)ccc4cc3CN2CCN2CCOCC2)c1	MARV entry inh 16µM, Lassa entry inh 23µM, HCV inhibitor 13µM
CC(C)(C)c1ccc(-n2ncc3c2CCCC3NC(=O)CCN2CCCCC2=O)cc1 (stereo not given)	HCMV inh -64, FMDV antiviral inconclusive, HCV inhibitor inconclusive
C=CCCCC=C(C)[C@H](OCc1ccc(OC)cc1)[C@H](CCC=C(C)C(N)=O)OC	none (no result: HCMV inh, Lassa entry inh, FMDV antiviral, HCV inhibitor)
O=[N+]([O-])c1cc(-c2nc(-c3ccccc3)no2)ccc1N1CCCC1	HCMV inh -80 (no result: HCV inhibitor)
CCOc1ccc(-c2nc(C#N)c(N3CCCCCC3)o2)cc1	HCMV inh -70, HCV inhibitor inconclusive (no result: MARV entry inh, Lassa entry inh)
CCOC(=O)c1cc(C)n(CC2CCC(C(=O)Nc3cccc(C(C)=O)c3)CC2)c1C (stereo not given)	none (no result: MARV entry inh, HCV inhibitor)
Nc1ccc2nc(-c3ccc(Cl)cc3)[nH]c2c1	none (no result: MARV entry inh, Lassa entry inh)
CC(C)(O)C#Cc1ccc(CN2CCc3nnc(CCNC(=O)c4ccco4)n3CC2)cc1	none (no result: HCMV inh, MARV entry inh, Lassa entry inh, HCV inhibitor)
Cn1c(-c2cccc(C(F)(F)F)c2)cc2cnc(Nc3ccc4c(c3)OCCO4)cc21	none (no result: MARV entry inh, Lassa entry inh, FMDV antiviral, HCV inhibitor)
CSc1ncccc1C(=O)Nc1cc(Cl)ccc1N1CCOCC1	HCV inhibitor inconclusive
CNc1nc(C(=O)O)nc(N2CCOCC2)n1	HCMV inh -104.6
CCOC(=O)Cc1ccc(NC(=O)NCc2cccn2Cc2ccccc2)cc1	none (no result: MARV entry inh, HCV inhibitor)
CCc1ccc(-n2c(C)cc(/C=N/NC(=O)OC)c2C)cc1	HCMV inh -84, HCV inhibitor inconclusive
Cc1ccc(/C=C2\C(=O)NC(=O)N(CCc3ccc(F)cc3)C2=O)o1	FMDV antiviral 22.4µM (no result: Lassa entry inh)
CCOC(=O)Cc1csc(NC(=O)CC(C)(C)C)n1	MARV entry inh inconclusive, Lassa entry inh 7.1µM
O=C(NCc1ccncc1)c1cnn(-c2ncc3c(n2)-c2ccccc2CC3)c1C1CC1	none (no result: HCMV inh, MARV entry inh, Lassa entry inh, HCV inhibitor)
CCOC(=O)c1c(NC(C)=O)sc2c(OCC(O)CNC(C)(C)C)c(Br)ccc12 (stereo not given)	HCMV inh -85, HCV inhibitor 4.5µM (no result: MARV entry inh, Lassa entry inh)
CC(C)CNC(=O)C(=O)Nc1ccc2c(c1)N(S(=O)(=O)c1cccs1)CCC2	MARV entry inh 3.2µM, Lassa entry inh inconclusive, HCV inhibitor inconclusive
Cc1ccc(-c2ccc(/C=C3\SC(N4CCOCC4)=NC3=O)o2)cc1	MARV entry inh inconclusive, Lassa entry inh inconclusive, HCV inhibitor 13µM
CCc1ccc(-c2cc(C(=O)Nn3cnnc3)c3ccccc3n2)cc1	MARV entry inh 1µM, Lassa entry inh 1.3µM, FMDV antiviral 11µM
